Laboratory results from PubChem BioAssay AID1508600 (Functional Genomics Laboratory (NCATS/FGL), 2020).
About 3,700 (7%) of roughly 53,000 sequences were called active. The full list was thinned out, with actives kept by preference. A number with no mark means an inactive call.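 How the source made its calls: active means gene knockdowns whose robust z-score for IL-1 alpha signal is at least 2 or at most -2, so actives lie on both sides; inactive means the rest.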

Assay: Components of the Cytosolic LPS Sensing Pathway: Gene Identification via Genome-wide siRNA Screen;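 further: robust z of the log signal after scaling to non-targeting control siRNA wells of the plate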
Conditions: RAW264.7 macrophages, IL-1a HTRF, actives lie on both sides, screened at 100 nM (by protocol), cells primed 5 h with Pam3CSK4 first
In short: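 Cells (RAW264.7, 1×10^4 per well) were transfected with siRNA at 100 nM and cultured 48h at 37 degrees C. Pam3CSK4 was added for 5 hours; LipidA transfection followed for 24 hour. IL-1a was then measured by HTRF.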

Point of comparison: GGUCACACCCACCAUUACGTT against Serpina11, z-score -0.765. Against it:
- GGAAGAACAGGAAGAAGUGTT against Pank1 — higher, 1.02
- CCAGCUUUCAUUAACUUUATT against Ppp1r10 — higher, -0.571
- CGAGCUAUCCACUUAAUCATT against Irak3 — lower, -0.859
- GGCUCUGGGUGGUAUUCAUTT against Slc5a2 — higher, -0.637
- GGCACUGGGCAAACAUUAATT against Ptprcap — higher, 1.09
- GGGCAACGAGCUGUUCAAATT against Unc45a — higher, 1.71
- GGGAUCUGGAUUUAAUUUGTT against Arf5 — higher, 0.523
- CCAUUACAGGGUUUUUUAUTT against Slc37a3 — higher, -0.62
- GGGAAAAGCAAACACUAAUTT against C1d — lower, -1.84
- GGUCAUAAGAAGCUCAAGATT against Serpinb9d — higher, 0.268
- GGAAGAACUCAAGAGGGAATT against Plpp2 — lower, -0.775
- GCUGGGAGUAAAAUUGACUTT against Cenpj — higher, -0.65
- CGAGCAUGCUGAAAAGACCTT against Steap1 — lower, -0.826
- GGUUUUAAAGCAUCUUCGUTT against Pard6g — higher, -0.284
- GGGCAACAUUUUUCAGUGCTT against Prox1 — higher, 0.722
- CCGAUAAUGCUUUCUUUGGTT against Ppp1cc — higher, 0.547
- CCAAGUCAGUGCUGUAAAGTT against F830104G03Rik — lower, -1.58
- GGGAUAUUCAUUGACUUUGTT against Prr5 — lower, -1.88
- CCAAGAAUGUUUCCAUGUUTT against Slc12a5 — lower, -1.68
- CCUGAACCACUUGUUAAAUTT against Rnf10 — higher, 0.124
- GCUUCAGGUCAGUCUCUUCTT against Olfr1042 — higher, 0.969
- GGAGGCAAAAAUGAUGCUATT against Slpi — higher, 1.97
- GCAUCUCACUUUUGACCUATT against Retreg2 — higher, 0.928
- GCAAUUAUAACUUAGAAGGTT against Eml3 — higher, 0.149
- GCCUUUCAACUCACCAGCCTT against Zfp574 — higher, 0.617
- GGGAAGGAAUAUGAUGGGCTT against Sik3 — higher, -0.704
- GGUCCCAACGAAGAAACCATT against Cd55 — higher, 0.475
- GCUAAAUUUCCCAUAGGAATT against Pmch — higher, 0.822
- GGAGCUUCGAAAAAAGUUGTT against Pex16 — higher, 0.329
- GCACAAUUAUGAGAGUGCATT against Grin1 — lower, -0.91
- GGGUUAAGCGCAAGUGUAATT against Degs2 — higher, 0.331
- GGCUGAAAAUAUUUUCAGATT against Garnl3 — higher, -0.1
- GGAGCCAGUGACAAUAAAUTT against Mtag2 — lower, -1.1
- GGCUCUCAUCCAUCUCCUUTT against Olfr715 — lower, -1.79
- GGUCUGGAAAACCAGCUUATT against D630039A03Rik — higher, 1.04
- GGUUGAAGUCUAUUCUCGATT against Trap1 — higher, -0.139
- GGGUUUGACAGAGAGAAGATT against Atp5g2 — higher, -0.581
- GGUGAGCGUGUAGAGAUGCTT against Fbxo45 — higher, 0.787
- GCACUUUGUGCUAUAUAAGTT against Mapk14 — higher, 0.616
- GGUAAAGUUGCUUAAUUAGTT against Msl3l2 — higher, 0.944
- GGAAGAAGUCUGAUACAUCTT against Samd5 — higher, 0.572
- CGCUAAUCUUCGAAAACCUTT against Abcc12 — lower, -0.998
- GGUUAUCCAACCUAGAAUATT against Tmlhe — higher, 0.74
- GGCAAAGUUUGGGAUUACATT against Ntng1 — higher, 1.17
- GGUUGUAUUGGAUAUCAAGTT against Ceacam2 — higher, 0.953
- GGACUUUGAAAAGAGAAUUTT against Polb — higher, -0.213
- GGACUUCUCCAUCCUGCUUTT against Alg1 — higher, -0.542
- GGGCAUUGCCAGGAAUUAUTT against Lrp1b — higher, 1.31
- GUUGUCCAUAUCAUGUUUGTT against Olfr569 — higher, 1.28
- GGGAAGAGCCCUAAUAUUATT against Aldh1a2 — higher, -0.098
- GGUGGACAAGACUAAAACATT against Podxl — higher, -0.253
- GGGCCAAAUAGCUAUGCAGTT against Aldoc — higher, -0.309
- GGUGCUCUCAGGAAAGUUGTT against Olfr1157 — higher, 0.82
- CCUGUACUCUAUAUUCUGUTT against Pld2 — higher, 0.98
- GGCCAUCGAACUCAAUCUCTT against Lrrc57 — higher, 0.243

For GGCAGUUCAAAAGACCACATT against Zcchc7, the z-score was 2.38 (active).
In the case of GGAGCAUCUCAAACCUUCATT against Lancl3, the z-score is reported as -3.8 (active).
With GAUGCGGCUCCUUGGAAUUTT against Slc51b the z-score was 2.38 (active).
In the case of GCCGGAAGAUAAGGCUCAUTT against Gap43, the z-score is reported as -2.2 (active).
With GGAUCUUAAGUCCUAACAUTT against Tacc3 the z-score was -2.37 (active).
For GGUGAUGCCUGUGAAGACATT against Il3ra, the z-score was 2.04 (active).
With GUCUCAAGUGGACUGUGAGTT against Klk1b4 the z-score was -2.83 (active).
For GGGCUAAGGCGAAAAGACUTT against Msx2, the z-score was 3.24 (active).
In the case of GGUGAUGAUGUCAUACAAATT against Cav1, the z-score is reported as 3.12 (active).
With GGGCUAAAGUUGAUAAUAATT against Psmc3 the z-score was -2.02 (active).
With GGAGUUCGUACCCUUAUCCTT against Rtel1 the z-score was -2.2 (active).
For GGGACCAGAGGAAACAGAATT against Tnfsf13b, the z-score was -2.21 (active).
For GGAAUUAUAAAAGACCACGTT against Kctd12b, the z-score was 2.39 (active).
